Compounds with a hit are over-represented: about 2.6% of the library has one in this group of screens.
EWS-Fli block: inhibitors of EWS/Fli oncoprotein transcriptional activity; 350,000 tested, 0.67% active; inhibition, % at 12.6 µM; A673 NR0B1-luciferase reporter, viability-normalised; AID 651661;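 active = mean inhibition of at least 50% after viability correction, with every replicate also passing that limit; inconclusive = mean reaches 50% but only one of two replicates passes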;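 also: firefly luciferase signal divided by Alamar Blue viability fluorescence both relative to DMSO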
LGR2 inh: inhibitors of bursicon-induced Drosophila LGR2 receptor cAMP signaling | HEK293 LGR2, CRE-luciferase, bursicon-stimulated, 4 h | inhibition, % at 9.99 µM | 380,000 tested, 0.35% active | AID 720647;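 active = drop in luminescence signal, shown as inhibition above about 50% in the replicate tests, limit read from the data, passing the limit was not always enough; inconclusive = probably only some replicates passing the limit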;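 also: agonist challenge used bursicon conditioned medium at about half maximal strength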
EBV LMP1 NFkB: reduces LMP1-driven NF-kappaB luciferase signal | LMP1-induced NF-kappaB luciferase reporter cells, luminescence | inhibition, % at 12.5 µM | 350,000 tested, 0.69% active | AID 504558; in the data active = inhibition above about 41%; inconclusive = no clear call, values can overlap the other calls;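 also: 0% = neutral control wells and 100% = reference inhibitor control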
TWEAK-Fn14 inh: blocks TWEAK-Fn14 interaction in a reporter cell assay. TWEAK-stimulated Fn14 reporter cells, luciferase luminescence, 8 h. inhibition, % at 10 µM. 360,000 tested, 2% active; in the data active = inhibition above about 50%
TROY signal inh: TROY signaling inhibition | inhibition, % at 10 µM | AID 1347056 | 360,000 tested, 0.98% active | Q293 LMP1-TROYcd NF-kB luciferase reporter, 4 h;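 active = compounds whose plate-normalised and pattern-corrected inhibition of the luciferase reporter signal at the single screening dose is 50% or more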
* hit, by the source's call; u = inconclusive; x = no result shown.

SMILES	EWS-Fli block	LGR2 inh	EBV LMP1 NFkB	TWEAK-Fn14 inh	TROY signal inh
CCOc1ccc2nc(COC(=O)c3cccs3)c(C(=O)c3ccccc3)[n+]([O-])c2c1	-3.2	-20.9	-5.6	34.0	40.6
Cc1ccc(OCC(=O)NC(=S)Nc2ccccn2)c(Br)c1	51.5*	71.4*	21.2	91.4*	79.4*
CO[C@@H]1CN(C)C(=O)c2cc(NC(=O)c3cnccn3)ccc2OC[C@H](C)N(C(C)=O)C[C@H]1C	-0.4	5.8	x	x	x
O=S(=O)(Nc1c(O)ccc2ccccc12)c1ccccc1	-158.3	-9.4	-1.1	31.5	-0.6
COc1ccc(C)cc1S(=O)(=O)n1c([N+](=O)[O-])cnc1C	3.8	-0.2	3.6	86.7*	15.5
Cc1cc(C(=O)CN2C(=O)NC(C)(c3ccccc3)C2=O)c(C)n1CC1CCCO1 (configuration not stated)	x	x	-7.1	2.1	0.1
COC(=O)c1ccc(CC(=O)c2ccc(O)cc2O)o1	x	x	-0.2	8.0	13.3
O=C(CSc1ccc(-c2ccccn2)nn1)c1ccccc1	-68.9	-35.9	-9.1	-15.5	-28.1
C=CCn1c(-c2ccc(OC)cc2)nc2ccccc21	x	x	-3.7	57.2*	x
O=C(Cn1ncc(N2CCCC2)c(Cl)c1=O)c1ccc(Cl)cc1	-6.1	-40.6	19.6	-5.2	-58.2
C[C@H](CO)N1C[C@H](C)[C@H](CN(C)Cc2ccc(Cl)c(Cl)c2)Oc2ccc(NS(=O)(=O)c3cn(C)cn3)cc2CC1=O	64.7*	-3.3	x	x	x
C[C@H]1CN([C@@H](C)CO)C(=O)c2cc(-c3cccnc3)cnc2O[C@H]1CN(C)C(=O)Nc1ccc2c(c1)OCO2	-9.4	-16.4	x	x	x
Fc1ccc(CNC(=S)Nc2cccc(C(F)(F)F)c2)cc1	x	0.7	10.5	10.4	20.8
CC1CCc2nc(NC(=O)c3ccco3)sc2C1 (configuration not stated)	x	x	60.0*	95.8*	65.7*
CNC[C@@H]1Oc2ncc(-c3cncnc3)cc2C(=O)N([C@H](C)CO)C[C@@H]1C	x	-0.2	x	x	x
O=S(=O)(Nc1ccc(O)c(Sc2nc3ccccc3s2)c1)c1cccc2ccccc12	x	-0.2	3.5	50.3*	67.5*
Clc1ccc(Cn2ncc3c(N4CCN(c5ccccc5)CC4)ncnc32)cc1	9.3	4.9	x	101.7*	81.2*
Cc1cccc(C(=O)Nc2ncc(CN3CCOCC3)s2)c1	-2.2	4.6	0.2	66.2*	-6.5
CC(=O)c1c(O)c2ccccc2n(C2CCCCC2)c1=O	18.4	x	13.0	64.9*	55.7*
COc1ccc2cc3c(N)nn(C(=O)Cc4c[nH]c5ccccc45)c3nc2c1	21.9	87.8*	75.3*	94.7*	67.0*
C[C@H](CO)N1C[C@H](C)[C@@H](CN(C)Cc2ccc(Oc3ccccc3)cc2)Oc2ccc(NS(=O)(=O)c3cccs3)cc2CC1=O	13.0	12.9	x	x	x
Cc1ccc(O)c(C(=O)c2cnc3c(c2)COc2ccccc2-3)c1	x	x	2.1	63.3*	5.7
C/C=C/c1cnc2c(c1)C(=O)N([C@@H](C)CO)C[C@@H](C)[C@H](CN(C)C(=O)Nc1ccccc1F)O2	-0.1	-2.0	x	x	x
Cc1ccc(S(=O)(=O)N(C)C[C@H]2Oc3ncc(C#CCC(C)C)cc3C(=O)N([C@@H](C)CO)C[C@H]2C)cc1	-0.8	-16.4	x	x	x
COc1ccc2cc3c(N)nn(C(=O)c4cccc(F)c4)c3nc2c1	-22.3	13.0	25.9	14.3	15.3
SMILES	EWS-Fli block	LGR2 inh	EBV LMP1 NFkB	TWEAK-Fn14 inh	TROY signal inh
O=C(Oc1cc2oc(=O)cc(-c3ccccc3)c2cc1Cl)C1CCCCC1	x	x	7.9	20.6	43.7
Cc1c(Br)c(=O)oc2c(C)c(O)ccc12	x	4.7	2.6	46.1	54.1*
Nc1nc(N)nc(-c2cc([N+](=O)[O-])ccc2O)n1	-26.5	21.3	-19.0	40.8	2.2
COc1ccc(NC(C)=O)cc1NC(C)C(=O)Nc1cccc2ccccc12 (configuration not stated)	x	-1.4	4.7	36.8	57.1*
CC(C)c1ccc(-c2nc3ccccc3s2)cc1	88.9*	100.1*	69.6*	106.8*	95.6*
Cc1cccc(CN2C(=O)/C(=C\c3ccc(C(=O)NCCN4CCOCC4)cc3)Sc3ccccc32)c1	x	x	5.6	40.9	62.1*
CC(=O)Nc1nc(-c2ccc3ccccc3c2)cs1	-55.0	-98.6	-50.9	9.1	-71.8
CCN(CC)c1ccc(/C=N/NC(=O)c2ccoc2C)cc1	7.9	x	-1.4	63.3*	42.4
Cc1nc([N+](=O)[O-])c(Br)n1Cc1ccc(Cl)c(Cl)c1	53.6*	21.7	-9.4	81.3*	30.8
CCCN(CCC)c1nc(-c2ccccn2)nc2ccccc12	41.5	14.9	36.7	25.4	19.6
O=C(COC(=O)c1ccc(Cl)c(S(=O)(=O)N2CCCCCC2)c1)Nc1ccccc1	-14.0	x	-15.4	23.1	57.9*
COc1ccc(NC(=O)CSc2nc3ccccc3c(=O)n2CCNC(C)=O)c(OC)c1	x	3.1	0.7	0.1	5.0
COc1ccc(Nc2ncnc3scc(-c4ccc(OC)cc4)c23)cc1	64.7*	-5.4	20.0	39.8	39.4
O=c1c2c(nc3c(-c4ccc(Cl)cc4)c[nH]n13)CCCC2	x	x	52.9*	-60.1	31.7
O=C(Nc1nc2c(F)cc(F)cc2s1)c1ccccn1	53.1*	60.1*	44.3*	41.8	35.7
CCOc1cc(/C=C2/C(=N)N3N=C(CC)SC3=NC2=O)ccc1OC(=O)c1ccco1	x	16.7	42.7*	3.2	17.5
O=C(Nc1ccc(-c2cn3ccsc3n2)cc1)C1COc2ccccc2O1 (configuration not stated)	x	x	-4.3	45.4	57.5*
C[C@H]1CCCCO[C@@H](CN(C)C(=O)NC2CCCCC2)[C@@H](C)CN([C@@H](C)CO)C(=O)c2cc(NC(=O)C3CCCCC3)ccc2O1	9.9	6.9	x	x	x
COc1ccc(-c2csc(NC(=O)c3ccc(N4C(=O)CCC4=O)cc3)n2)cc1	-8.3	2.4	6.5	15.1	43.7
CO[C@H]1CC[C@@H]2CCN(C)C(=O)[C@@H](C)[C@H](OC)CN(C)C(=O)c3cccc(C#N)c3OC[C@@H]1O2	-12.3	-0.7	x	x	x
CCN(CC)C(=O)c1ccc2nc3ccccc3nc2c1	-36.1	-0.1	2.7	11.8	-11.7
Nc1nccc(-c2cc(-c3ccc(Cl)cc3Cl)no2)n1	-22.3	59.6*	-6.4	78.4*	25.7
CC1(Cc2ccc(OC(F)(F)F)cc2)C(=O)Nc2ccc(S(=O)(=O)NC3CCCCC3)cc21 (configuration not stated)	5.6	u	x	78.1*	52.2*
C[C@H]1CN([C@@H](C)CO)S(=O)(=O)c2ccc(-c3ccncc3)cc2O[C@@H]1CN(C)C(=O)c1cccc(F)c1	7.0	-10.4	x	x	x
Cc1cccc(S(=O)(=O)N2CC[C@@H]3[C@@H](CO)Nc4ccc(C#Cc5cccnc5)cc4[C@@H]32)c1	2.4	-7.2	x	x	x
CN1CCN(C(=O)[C@H]2[C@H](CO)[C@H]3Cn4c(ccc(C5=CCCC5)c4=O)[C@H]3N2Cc2nccs2)CC1	-7.3	4.2	x	x	x
CCn1cc(C(=O)NC(=S)Nc2sc3c(c2C(=O)OC)CCCCCC3)cn1	x	7.9	-50.1	-18.9	70.8*
COc1ccc(S(=O)(=O)N(C)C[C@@H]2Oc3ccc(NC(=O)CCN4CCOCC4)cc3C(=O)N([C@@H](C)CO)C[C@@H]2C)cc1	-4.3	-4.2	x	x	x
CC(=O)c1cc2c(C)c(C(=O)c3ccccc3)oc2cc1O	x	20.8	-5.6	54.6*	38.1
CCCNC(=O)N[C@H]1CC[C@@H](CC(=O)NCCc2ccccc2)O[C@@H]1CO	1.8	-6.1	x	x	x

Bioassay records: PubChem BioAssay, several laboratories
